Measured values: PubChem BioAssay (NCI)
“And” between values parts separate entries of the source, which are not always exact repeats. Identical values can stand only once. About 83,000 compounds went through this panel and 20% of them were active in at least one assay; those are over-represented in the sample as a whole.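 Method: cells in 96-well plates; compound added at one concentration; 48 h incubation; percent growth measured; values under 10 scored active.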 A number with no mark means an inactive call. The source made the active and inactive calls.

Key:
Test in all cases: NCI-60 one-dose screen, 48 h (100 = growth as untreated, 0 = no growth, -100 = all killed)
Conditions in all cases: 10 µM unless noted
NCI-H23 lung = system: NCI-H23 lung
NCI-H226 lung = system: NCI-H226 lung
NCI-H322M lung = system: NCI-H322M lung
HOP-62 NSCLC = system: HOP-62 NSCLC
NCI-H460 lung = system: NCI-H460 lung
HOP-92 NSCLC = system: HOP-92 NSCLC
NCI-H522 lung = system: NCI-H522 lung
A549/ATCC NSCLC = system: A549/ATCC NSCLC
786-0 renal = system: 786-0 renal
COLO 205 colon = system: COLO 205 colon
DU-145 prostate = system: DU-145 prostate
K-562 leukemia = system: K-562 leukemia
MALME-3M melanoma = system: MALME-3M melanoma
MDA-MB-231 breast = system: MDA-MB-231 breast
RXF 393 renal = system: RXF 393 renal
SF-268 CNS = system: SF-268 CNS
SF-295 CNS = system: SF-295 CNS
SF-539 CNS = system: SF-539 CNS
UACC-257 melanoma = system: UACC-257 melanoma
M14 melanoma = system: M14 melanoma

Row | Structure (SMILES) | growth (NCI-H23 lung) | growth (NCI-H226 lung) | growth (NCI-H322M lung) | growth (HOP-62 NSCLC) | growth (NCI-H460 lung) | growth (HOP-92 NSCLC) | growth (NCI-H522 lung) | growth (A549/ATCC NSCLC) | growth (786-0 renal) | growth (COLO 205 colon) | growth (DU-145 prostate) | growth (K-562 leukemia) | growth (MALME-3M melanoma) | growth (MDA-MB-231 breast) | growth (RXF 393 renal) | growth (SF-268 CNS) | growth (SF-295 CNS) | growth (SF-539 CNS) | growth (UACC-257 melanoma) | growth (M14 melanoma)
1 | CC[C@]12C=CCN3CC[C@]4(C(=C(C(=O)OC)C1)Nc1cc(OC)c([C@@H]5[C@H]6O[C@H]6[C@@]6(CC)CC(C(=O)OC)=C7Nc8cc(OC)ccc8[C@@]78CCN5[C@@H]68)cc14)[C@@H]32 | 41.8% | 72.3% | 86.2% | 74.1% | 29.9% | 62.1% | 64.8% | 70.1% | 44.6% | 57.7% | 70.2% | 13.7% | 44.4% | 52.6% | 48.1% | 57.3% | 53.8% | 61.4% | 75.2% | 60.2%
2 | COc1cc(C=O)ccc1Oc1nc(Nc2ccc(F)cc2)nc(N(C)C)n1 | 59.8% and 65.8% | 75.4% and 81.6% | 96.5% and 78.9% | 90% and 85.7% | 80.2% and 52.3% | 87.3% and 65.7% | 88.6% and 82.1% | 95.1% and 91% | 78.4% and 52% | 110% and 103% | 90% and 72.7% | 55.6% and 35.2% | 75.8% and 82.1% | 90.1% and 76.2% | 91.9% and 64.9% | 73.2% and 66.9% | 65.5% and 82.7% | 92.9% and 42.8% | 57.7% and 102% | 93.4% and 65.3%
3 | N/C(=N\c1nc2ccccc2s1)NC(=O)Nc1ccccc1F | 19.9% | 46.2% | 54.5% | 0.224% (active) | 30.2% | 19.3% | -45.5% (active) | 47.5% | 17.7% | -33% (active) | 9.55% (active) | 13.1% | 33.3% | 19.9% | -1.57% (active) | 47.2% | 2.32% (active) | -40.1% (active) | 84.5% | 31.1%
4 | COc1ccc(N=Nc2c(N)nn3c(-c4ccc([N+](=O)[O-])cc4)ccnc23)cc1 | 105% | 95.2% | 107% | 95.3% | 105% | 94.5% | 91.6% | 104% | 93% | 119% | 105% | 95.1% | 93% | 98.5% | 109% | 98.8% | 97.5% | 99.2% | 97.3% | 104%
